# From PubChem BioAssay (EPA / NIEHS)
# Inconclusive results are not listed. The source made the active and inactive calls. The calls were made as follows, unless noted: active = hit-call score of the fitted dose curve at least 0.9, where 1 is the maximum; inconclusive = response in the unintended direction; inactive = score below 0.9.
# Legend:
# [1] = target: human Peroxisome Proliferator-activated Receptor alpha (PPARa), PPARA (gene 5465) (UniProt Q07869); experiment: ATG_PPARa_TRANS: Attagene TRANS-FACTORIAL HepG2 Assay for human Peroxisome Proliferator-activated Receptor alpha (PPARa) (AID 2283001)
# Procedure, shortened: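 HepG2, transient MRTU transfection, 24 h treatment. RT-PCR → FAM labelling → capillary electrophoresis. Fit vs DMSO, positive direction.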
# [2] = target: human Peroxisome Proliferator-activated Receptor delta (PPARd), PPARD (gene 5467) (UniProt Q03181); experiment: ATG_PPARd_TRANS: Attagene TRANS-FACTORIAL HepG2 Assay for human Peroxisome Proliferator-activated Receptor delta (PPARd) (AID 2283002)
# Procedure, shortened: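 Fluorescence from capillary electrophoresis of labelled RT-PCR reporter fragments gives the signal; DMSO sets baseline. Cells: HepG2 transiently carrying GAL4-UAS reporter units plus chimeric nuclear receptor-Gal4 proteins, exposed to chemicals for 24 h.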
# [3] = target: human Retinoic Acid Receptor beta (RARb), RARB (gene 5915) (UniProt P10826); experiment: ATG_RARb_TRANS: Attagene TRANS-FACTORIAL HepG2 Assay for human Retinoic Acid Receptor beta (AID 2283004)
# Procedure, shortened: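 HepG2, transient MRTU transfection, NR–Gal4 chimera, 24 h treatment; RT-PCR plus CE fluorescence detection of reporter mRNA; gain of signal vs DMSO.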
# [4] = target: Retinoic acid receptor alpha (Homo sapiens) (UniProt P10276); experiment: ATG_RARa_TRANS: Attagene TRANS-FACTORIAL HepG2 Assay for human Retinoic Acid Receptor alpha (RARa) (AID 2283005)
# Procedure, shortened: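 HepG2 transiently transfected with multiplex GAL4-UAS reporter units including a human RARa–GAL4 chimera; 24 h compound exposure. Reporter mRNA quantified by RT-PCR, 6-FAM labeling and capillary electrophoresis; gain of signal versus DMSO.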
# [5] = target: human RAR-related Orphan Receptor gamma (RORg), RORC (gene 6097) (UniProt P51449); experiment: ATG_RORg_TRANS: Attagene TRANS-FACTORIAL HepG2 Assay for human RAR-related Orphan Receptor gamma (RORg) (AID 2283011)
# Procedure, shortened: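 Activity is scored as increase in GAL4-UAS reporter mRNA over DMSO, detected by fluorescent RT-PCR and capillary electrophoresis in HepG2 cells transiently expressing a RORg-Gal4 chimera, 24 h after dosing.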
# [6] = target: Retinoic acid receptor RXR-alpha (Homo sapiens) (UniProt P19793); experiment: ATG_RXRa_TRANS: Attagene TRANS-FACTORIAL HepG2 Assay for human Retinoid X Receptor alpha (RXRa) (AID 2283012)
# Procedure, shortened: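 TRANS format reporting activity of exogenous RXRa-Gal4 chimera in transiently transfected HepG2, 24 h exposure. Reporter transcripts quantified by RT-PCR with capillary electrophoresis, with gain of signal scored relative to DMSO.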
# [7] = read-out: Intercellular Adhesion Molecule 1 (ICAM1), ICAM1 (gene 3383); experiment: BSK_3C_ICAM1: BioMAP Diversity Plus: 3C Assay for Intercellular Adhesion Molecule 1 (ICAM1) Biomarker Activity (AID 2283003; active = hit-call score of the fitted dose curve at least 0.9, where 1 is the maximum; inactive = score below 0.9); conditions: primary human endothelial cells (HUVEC); actives raise or lower the signal
# Procedure, shortened: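 ELISA readout of ICAM1 in human umbilical vein endothelial cells in the 3C system, taken 24 h post-dose. Gain or loss of signal versus DMSO was fitted in both directions, with SRB total-protein staining run in parallel.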
# [8] = BSK_3C_Proliferation: Cell Proliferation Assessment in the BioMAP Diversity Plus: 3C Assay (AID 2283006; active = hit-call score of the fitted dose curve at least 0.9, where 1 is the maximum; inactive = score below 0.9); conditions: primary human endothelial cells (HUVEC)
# Procedure, shortened: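 Proliferation as total protein: sulforhodamine B (0.1%) stain of TCA-fixed subconfluent human umbilical vein endothelial cells, absorbance 560 nm, 48 h after dosing. Activity fitted in both directions against DMSO baseline.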
# [9] = target: Peroxisome proliferator-activated receptor gamma (Homo sapiens) (UniProt P37231); experiment: ATG_PPARg_TRANS: Attagene TRANS-FACTORIAL HepG2 Assay for human Peroxisome Proliferator-activated Receptor-gamma (PPARg) (AID 2283007)
# Procedure, shortened: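 Multiplexed reporter transcription units in HepG2, 24 h dosing, reporter transcripts quantified by fluorescent RT-PCR and capillary electrophoresis. Increase over DMSO scored.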
# [10] = target: Nuclear receptor subfamily 1 group I member 2 (Homo sapiens) (UniProt O75469); experiment: ATG_PXR_TRANS: Attagene TRANS-FACTORIAL HepG2 Assay for human Pregnane X Receptor (PXR) (AID 2283008)
# Procedure, shortened: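 HepG2 transfected (FuGene 6) with GAL4-UAS reporter units + PXR-Gal4 chimera; dosed 24 h. Total RNA → oligo(dT) RT → PCR → 6-FAM primer extension → HpaI cut → CE. Gain-of-signal vs DMSO.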
# [11] = target: human Retinoic Acid Receptor gamma (RARg), RARG (gene 5916) (UniProt P13631); experiment: ATG_RARg_TRANS: Attagene TRANS-FACTORIAL HepG2 Assay for human Retinoic Acid Receptor gamma (RARg) (AID 2283009)
# Procedure, shortened: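 Transactivation of exogenous RARg-Gal4 fusion measured as reporter transcript induction after 24 h in transfected HepG2 cells. RNA reverse-transcribed, amplified, fluorescently labeled and resolved by capillary electrophoresis; increase relative to DMSO.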
# [12] = target: human Thyroid Receptor alpha (THRa1), THRA (gene 7067) (UniProt P10827); experiment: ATG_THRa1_TRANS: Attagene TRANS-FACTORIAL HepG2 Assay for human Thyroid Receptor alpha (THRa1) (AID 2283014)
# Procedure, shortened: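 First, HepG2 cells receive multiple GAL4-UAS reporter units and the chimeric receptor. They are then dosed for 24 h, after which RNA is reverse-transcribed, amplified, labelled, HpaI-cut and sized by capillary electrophoresis; gain relative to DMSO is scored.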
# [13] = read-out: E-selectin (Homo sapiens) (UniProt P16581); experiment: BSK_3C_Eselectin: BioMAP Diversity Plus: 3C Assay for Eselectin Biomarker Activity (AID 2283015; active = hit-call score of the fitted dose curve at least 0.9, where 1 is the maximum; inactive = score below 0.9;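 also: cell surface E-selectin protein quantified by ELISA 24 h after dosing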); conditions: primary human endothelial cells (HUVEC); actives raise or lower the signal
# Procedure, shortened: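 Human vascular endothelium from umbilical vein is exposed to test chemicals for 24 h. E-selectin levels are read by ELISA and compared with DMSO controls.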
# [14] = read-out: Interleukin-1 alpha (IL1a), IL1A (gene 3552); experiment: BSK_BE3C_IL1a: BioMAP Diversity Plus: BE3C Assay for Interleukin-1 alpha (IL1a) Biomarker Activity (AID 2283016; active = hit-call score of the fitted dose curve at least 0.9, where 1 is the maximum; inactive = score below 0.9); conditions: primary human bronchial epithelial cells; actives raise or lower the signal
# Procedure, shortened: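 IL-1a measured by ELISA after 24 h treatment of human primary bronchial epithelial cells, with gain or loss of signal fitted versus DMSO. Parallel cultures stained with SRB gauge overt cytotoxicity.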
# [15] = read-out: Monocyte Chemoattractant Protein-1 (MCP1), CCL2 (gene 6347); experiment: BSK_3C_MCP1: BioMAP Diversity Plus: 3C Assay for Monocyte Chemoattractant Protein-1 (MCP1) Biomarker Activity (AID 2283017; active = hit-call score of the fitted dose curve at least 0.9, where 1 is the maximum; inactive = score below 0.9); conditions: primary human endothelial cells (HUVEC); actives raise or lower the signal
# Procedure, shortened: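 Endothelial cells from human umbilical vein are dosed with chemical, cultured 24 h, then assayed for MCP-1 by ELISA; both increases and decreases are modelled against DMSO controls.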
# [16] = read-out: Monocyte Chemoattractant Protein-1 (MCP1), CCL2 (gene 6347); experiment: BSK_4H_MCP1: BioMAP Diversity Plus: 4H Assay for Monocyte Chemoattractant Protein-1 (MCP1) Biomarker Activity (AID 2283018; active = hit-call score of the fitted dose curve at least 0.9, where 1 is the maximum; inactive = score below 0.9); conditions: primary human endothelial cells (HUVEC); actives raise or lower the signal
# Procedure, shortened: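 ELISA of MCP-1 (CCL2) 24 h after chemical dosing of HUVEC in the BioMAP 4H system. Gain or loss versus DMSO fitted; parallel SRB staining (560 nm) tracked overt cytotoxicity.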
# [17] = read-out: Human Leukocyte Antigen - DR isotype (HLADR), HLA-DRA (gene 3122); experiment: BSK_3C_HLADR: BioMAP Diversity Plus: 3C Assay for Human Leukocyte Antigen - DR isotype (HLADR) Biomarker Activity (AID 2283019; active = hit-call score of the fitted dose curve at least 0.9, where 1 is the maximum; inactive = score below 0.9;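 also: ELISA of cell-surface HLA-DR on HUVEC 24 h after dosing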); conditions: primary human endothelial cells (HUVEC); actives raise or lower the signal
# Procedure, shortened: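 Endothelial cells from human umbilical vein are treated with test chemical; after 24 h, HLA-DR levels are measured by ELISA. Data are fitted in both directions using DMSO as the baseline.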
# [18] = read-out: Interleukin-8 (IL8), CXCL8 (gene 3576); experiment: BSK_3C_IL8: BioMAP Diversity Plus: 3C Assay for Interleukin-8 (IL8) Biomarker Activity (AID 2283020; active = hit-call score of the fitted dose curve at least 0.9, where 1 is the maximum; inactive = score below 0.9); conditions: primary human endothelial cells (HUVEC); actives raise or lower the signal
# Procedure, shortened: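 IL-8 was measured by ELISA in HUVEC cultures 24 h after chemical dosing, with gain or loss of signal fitted relative to DMSO. Parallel SRB total-protein staining tracked overt cytotoxicity.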
# [19] = target: human Retinoid X Receptor beta (RXRb), RXRB (gene 6257) (UniProt P28702); experiment: ATG_RXRb_TRANS: Attagene TRANS-FACTORIAL HepG2 Assay for human Retinoid X Receptor beta (RXRb) (AID 2283013)
# Procedure, shortened: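 Readout is reporter transcript induction after 24 h dosing. It is measured by RT-PCR of total RNA followed by fluorescent capillary electrophoresis. HepG2 liver cells carry transfected multiple reporter units driven by an exogenous RXRb-Gal4 fusion; activity is relative to DMSO.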
# [20] = target: human RAR-related Orphan Receptor beta (RORb), RORB (gene 6096) (UniProt Q92753); experiment: ATG_RORb_TRANS: Attagene TRANS-FACTORIAL HepG2 Assay for human RAR-related Orphan Receptor beta (RORb) (AID 2283010)
# Procedure, shortened: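 Read-out is reporter mRNA induction, quantified by RT-PCR with fluorescent capillary electrophoresis, 24 h post-dose in transiently transfected HepG2 expressing exogenous NR-Gal4 chimera. Activity fitted upward versus DMSO.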
# human RAR-related Orphan Receptor gamma (RORg), RORC (gene 6097), sequence (P51449 whole entry, looked up, the tested form may be a part): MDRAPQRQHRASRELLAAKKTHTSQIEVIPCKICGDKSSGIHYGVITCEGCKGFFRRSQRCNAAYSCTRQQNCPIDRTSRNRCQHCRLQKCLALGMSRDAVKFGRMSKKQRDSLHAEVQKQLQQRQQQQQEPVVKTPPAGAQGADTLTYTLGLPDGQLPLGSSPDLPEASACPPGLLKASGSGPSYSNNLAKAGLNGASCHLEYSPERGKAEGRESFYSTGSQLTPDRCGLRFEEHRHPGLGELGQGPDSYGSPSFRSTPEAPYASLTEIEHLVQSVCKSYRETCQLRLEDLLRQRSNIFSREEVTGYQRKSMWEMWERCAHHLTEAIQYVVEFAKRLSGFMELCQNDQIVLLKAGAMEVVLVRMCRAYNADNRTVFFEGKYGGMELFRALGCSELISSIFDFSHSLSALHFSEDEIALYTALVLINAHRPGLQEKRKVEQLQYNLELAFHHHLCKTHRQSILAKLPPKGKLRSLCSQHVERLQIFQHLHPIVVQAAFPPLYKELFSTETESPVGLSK
# human RAR-related Orphan Receptor beta (RORb), RORB (gene 6096), sequence (Q92753 whole entry, looked up, the tested form may be a part): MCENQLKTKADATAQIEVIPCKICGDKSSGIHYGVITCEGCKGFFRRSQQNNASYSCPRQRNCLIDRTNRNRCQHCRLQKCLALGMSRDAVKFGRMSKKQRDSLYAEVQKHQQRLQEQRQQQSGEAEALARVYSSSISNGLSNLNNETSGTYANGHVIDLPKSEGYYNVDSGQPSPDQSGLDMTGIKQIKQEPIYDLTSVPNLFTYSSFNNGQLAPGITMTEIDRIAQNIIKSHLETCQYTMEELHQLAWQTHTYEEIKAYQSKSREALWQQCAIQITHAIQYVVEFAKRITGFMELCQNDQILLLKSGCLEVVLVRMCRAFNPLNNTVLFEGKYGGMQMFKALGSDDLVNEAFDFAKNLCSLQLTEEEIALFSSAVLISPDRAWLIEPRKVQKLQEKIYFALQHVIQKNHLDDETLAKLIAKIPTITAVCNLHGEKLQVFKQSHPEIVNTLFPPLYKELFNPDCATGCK
# human Thyroid Receptor alpha (THRa1), THRA (gene 7067), sequence (P10827 whole entry, looked up, the tested form may be a part): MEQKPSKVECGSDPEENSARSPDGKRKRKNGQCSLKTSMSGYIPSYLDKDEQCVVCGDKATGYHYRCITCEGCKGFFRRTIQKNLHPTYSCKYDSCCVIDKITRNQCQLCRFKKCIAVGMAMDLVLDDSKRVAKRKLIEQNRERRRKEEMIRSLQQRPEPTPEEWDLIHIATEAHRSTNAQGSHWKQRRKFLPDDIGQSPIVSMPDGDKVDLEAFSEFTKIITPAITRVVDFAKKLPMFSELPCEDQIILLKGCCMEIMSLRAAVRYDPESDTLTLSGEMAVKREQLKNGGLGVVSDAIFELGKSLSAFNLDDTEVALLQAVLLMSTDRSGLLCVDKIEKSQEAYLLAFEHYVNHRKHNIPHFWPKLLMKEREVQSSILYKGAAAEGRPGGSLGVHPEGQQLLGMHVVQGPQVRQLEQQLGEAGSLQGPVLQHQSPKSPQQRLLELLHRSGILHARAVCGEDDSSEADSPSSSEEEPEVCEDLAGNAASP
# human Retinoid X Receptor beta (RXRb), RXRB (gene 6257), sequence (P28702 whole entry, looked up, the tested form may be a part): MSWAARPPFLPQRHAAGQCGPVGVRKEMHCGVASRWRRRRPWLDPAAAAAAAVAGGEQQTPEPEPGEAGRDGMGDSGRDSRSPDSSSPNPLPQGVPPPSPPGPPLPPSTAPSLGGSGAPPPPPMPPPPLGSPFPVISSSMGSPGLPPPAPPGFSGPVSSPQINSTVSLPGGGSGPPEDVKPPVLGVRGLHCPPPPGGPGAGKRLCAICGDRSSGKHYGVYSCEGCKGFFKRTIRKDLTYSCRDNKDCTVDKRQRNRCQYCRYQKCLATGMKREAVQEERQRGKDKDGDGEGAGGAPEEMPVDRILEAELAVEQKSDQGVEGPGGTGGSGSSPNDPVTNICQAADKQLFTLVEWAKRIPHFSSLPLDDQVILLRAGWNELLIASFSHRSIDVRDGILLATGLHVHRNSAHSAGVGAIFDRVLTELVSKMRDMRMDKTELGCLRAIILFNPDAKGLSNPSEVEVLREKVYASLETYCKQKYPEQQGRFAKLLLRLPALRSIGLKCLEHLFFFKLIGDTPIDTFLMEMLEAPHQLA
# Retinoic acid receptor RXR-alpha (Homo sapiens), sequence (P19793 whole entry, looked up, the tested form may be a part): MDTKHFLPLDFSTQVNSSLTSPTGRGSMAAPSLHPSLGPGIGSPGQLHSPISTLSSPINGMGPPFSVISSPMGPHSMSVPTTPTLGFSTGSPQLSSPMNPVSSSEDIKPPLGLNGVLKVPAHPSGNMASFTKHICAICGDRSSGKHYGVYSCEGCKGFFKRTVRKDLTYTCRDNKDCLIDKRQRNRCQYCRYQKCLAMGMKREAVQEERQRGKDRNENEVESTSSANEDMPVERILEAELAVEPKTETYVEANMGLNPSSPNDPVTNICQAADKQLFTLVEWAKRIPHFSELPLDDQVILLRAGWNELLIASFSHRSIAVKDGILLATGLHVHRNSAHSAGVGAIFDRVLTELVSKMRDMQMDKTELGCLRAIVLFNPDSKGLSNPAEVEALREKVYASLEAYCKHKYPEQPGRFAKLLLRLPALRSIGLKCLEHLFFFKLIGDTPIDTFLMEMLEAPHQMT
# human Retinoic Acid Receptor beta (RARb), RARB (gene 5915), sequence (P10826 whole entry, looked up, the tested form may be a part): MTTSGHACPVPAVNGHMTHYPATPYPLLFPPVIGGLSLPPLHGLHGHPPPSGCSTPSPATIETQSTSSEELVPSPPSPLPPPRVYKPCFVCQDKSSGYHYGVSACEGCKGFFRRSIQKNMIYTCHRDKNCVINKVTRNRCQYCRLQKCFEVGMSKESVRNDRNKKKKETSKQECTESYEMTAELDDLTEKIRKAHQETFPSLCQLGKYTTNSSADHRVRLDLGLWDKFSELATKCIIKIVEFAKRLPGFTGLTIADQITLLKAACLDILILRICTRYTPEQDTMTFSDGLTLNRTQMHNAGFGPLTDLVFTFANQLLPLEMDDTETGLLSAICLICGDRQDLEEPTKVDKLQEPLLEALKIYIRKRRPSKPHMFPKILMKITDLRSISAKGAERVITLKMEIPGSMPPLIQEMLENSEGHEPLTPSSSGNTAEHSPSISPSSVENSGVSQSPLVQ
# Nuclear receptor subfamily 1 group I member 2 (Homo sapiens), sequence (O75469 whole entry, looked up, the tested form may be a part): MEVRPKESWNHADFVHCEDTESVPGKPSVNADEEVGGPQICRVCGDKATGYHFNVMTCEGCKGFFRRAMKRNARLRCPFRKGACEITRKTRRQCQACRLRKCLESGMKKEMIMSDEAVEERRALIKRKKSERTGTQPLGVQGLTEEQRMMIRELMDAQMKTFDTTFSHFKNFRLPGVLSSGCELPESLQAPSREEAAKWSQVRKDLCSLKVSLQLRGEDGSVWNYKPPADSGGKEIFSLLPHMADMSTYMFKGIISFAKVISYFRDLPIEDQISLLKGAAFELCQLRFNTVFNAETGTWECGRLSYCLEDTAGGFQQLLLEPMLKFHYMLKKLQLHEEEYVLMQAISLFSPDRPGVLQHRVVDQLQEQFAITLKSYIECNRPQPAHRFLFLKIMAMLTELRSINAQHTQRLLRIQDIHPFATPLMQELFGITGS
# Retinoic acid receptor alpha (Homo sapiens), sequence (P10276 whole entry, looked up, the tested form may be a part): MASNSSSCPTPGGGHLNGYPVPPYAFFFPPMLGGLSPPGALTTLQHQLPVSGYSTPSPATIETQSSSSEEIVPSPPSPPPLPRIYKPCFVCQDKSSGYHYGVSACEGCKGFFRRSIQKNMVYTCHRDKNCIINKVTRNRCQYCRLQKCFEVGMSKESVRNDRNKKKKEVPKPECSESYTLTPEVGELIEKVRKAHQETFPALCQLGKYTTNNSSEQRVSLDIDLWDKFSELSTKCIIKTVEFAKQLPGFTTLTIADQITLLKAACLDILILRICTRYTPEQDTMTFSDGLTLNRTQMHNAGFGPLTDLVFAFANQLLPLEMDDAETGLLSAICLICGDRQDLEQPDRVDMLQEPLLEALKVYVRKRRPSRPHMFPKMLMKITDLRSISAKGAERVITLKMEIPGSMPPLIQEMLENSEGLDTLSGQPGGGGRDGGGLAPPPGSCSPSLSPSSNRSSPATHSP
# human Retinoic Acid Receptor gamma (RARg), RARG (gene 5916), sequence (P13631 whole entry, looked up, the tested form may be a part): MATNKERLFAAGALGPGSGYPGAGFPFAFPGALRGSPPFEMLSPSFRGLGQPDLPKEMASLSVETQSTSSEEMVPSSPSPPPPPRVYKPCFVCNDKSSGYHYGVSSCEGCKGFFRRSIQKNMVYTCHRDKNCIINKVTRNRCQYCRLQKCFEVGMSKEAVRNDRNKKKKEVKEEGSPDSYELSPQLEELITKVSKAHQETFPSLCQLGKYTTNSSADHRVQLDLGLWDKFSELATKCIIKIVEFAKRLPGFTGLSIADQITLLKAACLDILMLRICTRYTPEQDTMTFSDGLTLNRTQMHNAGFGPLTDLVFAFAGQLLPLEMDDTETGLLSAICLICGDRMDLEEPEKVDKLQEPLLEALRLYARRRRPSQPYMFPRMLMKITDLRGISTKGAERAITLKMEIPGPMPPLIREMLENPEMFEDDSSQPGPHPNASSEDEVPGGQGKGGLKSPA
# human Peroxisome Proliferator-activated Receptor alpha (PPARa), PPARA (gene 5465), sequence (Q07869 whole entry, looked up): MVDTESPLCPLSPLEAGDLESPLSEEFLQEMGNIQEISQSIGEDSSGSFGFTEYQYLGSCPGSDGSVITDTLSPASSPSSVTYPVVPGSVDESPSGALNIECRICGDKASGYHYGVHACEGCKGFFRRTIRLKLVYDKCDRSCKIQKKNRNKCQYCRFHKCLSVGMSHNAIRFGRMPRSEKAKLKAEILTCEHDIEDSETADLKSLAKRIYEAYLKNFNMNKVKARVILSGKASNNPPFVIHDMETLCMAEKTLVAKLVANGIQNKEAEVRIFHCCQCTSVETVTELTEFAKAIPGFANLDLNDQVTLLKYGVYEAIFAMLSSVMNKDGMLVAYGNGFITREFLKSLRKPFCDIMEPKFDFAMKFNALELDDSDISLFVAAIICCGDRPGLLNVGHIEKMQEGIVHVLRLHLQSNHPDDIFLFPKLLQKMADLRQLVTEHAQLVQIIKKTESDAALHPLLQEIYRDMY
smiles,measurement,setting,value
NC(=O)C1CO1 (configuration not stated),outcome,[1],inactive
same,outcome,[2],inactive
same,outcome,[3],inactive
same,outcome,[4],inactive
same,outcome,[5],inactive
same,outcome,[6],inactive
S=C(NC1CCCCC1)NC1CCCCC1,outcome,[1],inactive
same,outcome,[2],inactive
same,outcome,[7],inactive
same,outcome,[8],inactive
same,outcome,[9],inactive
same,AC50,[10],8.05 µM (active)
same,outcome,[11],inactive
same,outcome,[12],inactive
same,outcome,[13],inactive
same,outcome,[14],inactive
same,outcome,[15],inactive
same,outcome,[16],inactive
same,outcome,[17],inactive
same,outcome,[18],inactive
C(=CC=Nc1ccccc1)C=CNc1ccccc1,outcome,[1],inactive
same,outcome,[2],inactive
same,outcome,[3],inactive
same,outcome,[4],inactive
same,outcome,[9],inactive
same,outcome,[10],inactive
same,outcome,[6],inactive
same,outcome,[19],inactive
COCC(C)N (configuration not stated),outcome,[1],inactive
same,outcome,[2],inactive
same,outcome,[3],inactive
same,outcome,[9],inactive
same,outcome,[10],inactive
same,outcome,[5],inactive
same,outcome,[6],inactive
same,outcome,[12],inactive
CCOc1nc(F)cc2nc(S(=O)(=O)Nc3c(Cl)cccc3C(=O)OC)nn12,outcome,[1],inactive
same,outcome,[2],inactive
same,outcome,[7],inactive
same,outcome,[3],inactive
same,outcome,[4],inactive
same,outcome,[8],inactive
same,AC50,[9],46.2 µM (active)
same,AC50,[10],7.06 µM (active)
same,outcome,[11],inactive
same,outcome,[5],inactive
same,outcome,[6],inactive
same,outcome,[19],inactive
same,outcome,[12],inactive
same,outcome,[13],inactive
same,outcome,[14],inactive
same,outcome,[15],inactive
same,outcome,[16],inactive
same,outcome,[17],inactive
same,outcome,[18],inactive
C=CC(C)(CCC=C(C)C)OC(=O)C(C)C (configuration not stated),outcome,[1],inactive
same,outcome,[2],inactive
same,outcome,[3],inactive
same,outcome,[9],inactive
same,AC50,[10],27.4 µM (active)
same,outcome,[6],inactive
same,AC50,[19],57.4 µM (active)
same,outcome,[12],inactive
CCC(CC)C(=O)O,outcome,[1],inactive
same,outcome,[2],inactive
same,outcome,[3],inactive
same,outcome,[20],inactive
same,outcome,[6],inactive
C[Si](C)(C)O[Si](O)(O)O,outcome,[1],inactive
same,outcome,[2],inactive
same,outcome,[3],inactive
same,outcome,[10],inactive
same,outcome,[5],inactive
same,outcome,[6],inactive
same,outcome,[19],inactive
O=C1CC2CC1C1CCCC21 (configuration not stated),outcome,[1],inactive
same,outcome,[2],inactive
same,outcome,[9],inactive
same,outcome,[10],inactive
same,outcome,[11],inactive
same,outcome,[20],inactive
same,outcome,[6],inactive
same,outcome,[19],inactive
same,outcome,[12],inactive
CC(=O)c1ccc[nH]1,outcome,[1],inactive
same,outcome,[2],inactive
same,outcome,[4],inactive
same,outcome,[9],inactive
same,outcome,[5],inactive
same,outcome,[6],inactive
same,outcome,[19],inactive
same,outcome,[12],inactive
CCOC(=O)CC(C(C)=O)C(C)=O,outcome,[1],inactive
same,outcome,[2],inactive
same,outcome,[4],inactive
same,outcome,[20],inactive
same,outcome,[6],inactive
O=S(=O)(O)CC(O)CCl (configuration not stated),outcome,[1],inactive
same,outcome,[2],inactive
same,AC50,[9],26.4 µM (active)
same,outcome,[10],inactive
same,outcome,[19],inactive
C=CC(C)(C)C,outcome,[1],inactive
same,outcome,[2],inactive
same,outcome,[9],inactive
same,outcome,[5],inactive
same,outcome,[6],inactive
